Data from PubChem BioAssay (NCATS).
Results filed as inconclusive are left out. The source made the active and inactive calls. Calls come from the whole dose curve; as a rule, active = well fitted inhibition curve with a large enough effect; inconclusive = small, poorly fitted or top-dose-only effect; inactive = flat fitted curve, though single readings scatter.

What was measured:
Test in all cases: qHTS profiling for inhibitors of Plasmodium falciparum proliferation (AID 504749); note: nearly all actives have a fitted effect of over 60% in size
Details in all cases: P. falciparum in erythrocytes, SYBR Green DNA, 72 h; series mostly up to 28.7 µM
[1] = system: CP191
How it was run: (§1)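 Fluorescence of SYBR Green-bound parasite DNA, read at 485/535 nm, served as the growth measure. Infected erythrocytes were cultured with compound 72 h; artemisinin (0.29 uM) and DMSO wells defined the normalization range.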

[2] = system: CP192
How it was run: as §1

[3] = system: CP194
How it was run: as §1

[4] = system: CP201
How it was run: as §1

[5] = system: CP203
How it was run: as §1

[6] = system: CP211
How it was run: as §1

[7] = system: CP215
How it was run: as §1

[8] = system: CP217
How it was run: as §1

[9] = system: CP237
How it was run: as §1

[10] = system: CP238
How it was run: as §1

[11] = system: CP247
How it was run: as §1

[12] = system: CP250
How it was run: as §1

[13] = system: CP252
How it was run: as §1

[14] = system: CP256
How it was run: as §1

[15] = system: CP260
How it was run: as §1

[16] = system: CP262
How it was run: as §1

[17] = system: CP265
How it was run: as §1

[18] = system: CP266
How it was run: as §1

[19] = system: CP268
How it was run: as §1

[20] = system: CP269
How it was run: as §1

Measured: Potency
Potency is the fitted concentration of half-maximal effect.

CCCCC(CC)COC(=O)c1ccc(N(C)C)cc1 (stereo not given)
inactive: all assays above

FC(F)(F)C(F)(F)C(F)(F)C(F)(F)C(F)(F)C(F)(F)C(F)(F)C(F)(F)Br
inactive: all assays above

Nc1nc(-c2ccccc2)c(Br)c(=O)[nH]1
inactive: all assays above

NCCNC(=O)c1ccc(Cl)cn1
inactive: all assays above

CC(=O)Nc1ccc(CC(=O)O)cc1
inactive: all assays above

O=S(=O)(O)c1ccc(O)cc1
inactive: all assays above

O=C(O)P(=O)(O)O
inactive: all assays above

CCCN(CCC)S(=O)(=O)c1ccc(C(=O)O)cc1
inactive: all assays above

O=c1[nH]c(=O)n([C@H]2C[C@H](O)[C@@H](CO)O2)cc1F
inactive: all assays above

CCN(CC)CCNc1ccc(CO)c2sc3ccccc3c(=O)c12
inactive: [16]
active: [1] 355 nM | [2] 1690 nM | [3] 3380 nM | [4] 7570 nM | [5] 4260 nM | [6] 4260 nM | [7] 4260 nM | [8] 2820 nM | [9] 891 nM | [10] 1000 nM | [11] 891 nM | [12] 1000 nM | [13] 562 nM | [14] 1780 nM | [15] 794 nM | [17] 1580 nM | [18] 5360 nM | [19] 3380 nM | [20] 1900 nM

O[C@@H](c1cc(C(F)(F)F)nc2c(C(F)(F)F)cccc12)[C@H]1CCCCN1
active: [1] 50.1 nM | [2] 120 nM | [3] 213 nM | [4] 379 nM | [5] 84.9 nM | [6] 213 nM | [7] 95.3 nM | [8] 39.8 nM | [9] 25.1 nM | [10] 44.7 nM | [11] 70.8 nM | [12] 63.1 nM | [13] 31.6 nM | [14] 63.1 nM | [15] 31.6 nM | [16] 190 nM | [17] 35.5 nM | [18] 601 nM | [19] 151 nM | [20] 53.6 nM

CCN(CC)CCNC(=O)COc1ccc(OC)cc1
inactive: all assays above

CCC1Nc2cc(Cl)c(S(N)(=O)=O)cc2S(=O)(=O)N1 (stereo not given)
inactive: all assays above

O=C1C(O)=C(O)C(=O)C(O)=C1O
inactive: all assays above

CCCCCCCCNC(C)C(O)c1ccc(SC(C)C)cc1 (stereo not given)
active: [1] 794 nM | [2] 2130 nM | [3] 1900 nM | [4] 3790 nM | [5] 1690 nM | [6] 3380 nM | [7] 1690 nM | [8] 708 nM | [9] 794 nM | [10] 794 nM | [11] 891 nM | [12] 891 nM | [13] 794 nM | [14] 1000 nM | [15] 355 nM | [16] 2130 nM | [17] 1120 nM | [18] 1690 nM | [19] 1510 nM | [20] 1510 nM

CCc1oc2ccccc2c1C(=O)c1cc(I)c(O)c(I)c1
inactive: all assays above

CCCCCCCCCCCCCCCC(=O)O
inactive: all assays above

Cc1ccccc1OCC(O)CO (stereo not given)
inactive: all assays above

CCCCNC(=O)NS(=O)(=O)c1ccc(N)cc1
inactive: all assays above

Cn1c(=O)c2[nH]c(Br)nc2n(C)c1=O
inactive: all assays above

CC(=O)Nc1ccc(S(=O)(=O)Nc2ccc([N+](=O)[O-])cc2)cc1
inactive: all assays above

CC(=O)Nc1ncc([N+](=O)[O-])s1
inactive: all assays above

C[C@@H](O)[C@H]1C(=O)N2C(C(=O)O)=C(S[C@@H]3CN[C@H](CNS(N)(=O)=O)C3)[C@H](C)[C@H]12
inactive: all assays above

COc1cc(NS(=O)(=O)c2ccc(N)cc2)ncn1
inactive: all assays above
